Laboratory results taken from the supplement of paper PMC6555819.

Columns and labels:
Test in all cases: PBM binding z-score (relative to random genomic background probes); higher = stronger binding; sequences stand for … in GC…GCGATTGACAGCGTAGAATGAAGG
[1] = tested on: FXR:RXRa (NR concentration 270 nM, RXRa partner concentration 90 nM)
In short: (§1)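 Custom Agilent 4×180K protein-binding microarrays carried double-stranded probes, each with a 34-nt variable region. These regions held direct-repeat seeds, single-nucleotide variants, half-site ablations and random human genomic background sequences. Ligand-free nuclear receptor dimers were incubated on the arrays for 1 h, antibodies against each partner (one per run) detected binding, and scanned fluorescence was regression-normalized. Binding z-scores take the random background probes as reference.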

[2] = tested on: LXRa:RXRa (NR concentration 270 nM, RXRa partner concentration 90 nM)
In short: as §1

[3] = tested on: LXRa homodimer (NR concentration 270 nM)
In short: as §1

[4] = tested on: LXRb:RXRa (NR concentration 270 nM, RXRa partner concentration 90 nM)
In short: as §1

[5] = tested on: LXRb homodimer (NR concentration 270 nM)
In short: as §1

[6] = tested on: PPARa:RXRa (NR concentration 270 nM, RXRa partner concentration 90 nM)
In short: as §1

[7] = tested on: PPARg:RXRa (NR concentration 180 nM, RXRa partner concentration 90 nM)
In short: as §1

[8] = tested on: PPARg:RXRa 270nM:90nM, anti-RXR (NR concentration 270 nM, RXRa partner concentration 90 nM)
In short: as §1

[9] = tested on: PPARg:RXRa 30nM:10nM, anti-RXR (NR concentration 30 nM, RXRa partner concentration 10 nM)
In short: as §1

[10] = tested on: PPARg:RXRa 90nM:30nM, anti-RXR (NR concentration 90 nM, RXRa partner concentration 30 nM)
In short: as §1

[11] = tested on: PPARg:RXRa DBDmut IVT, anti-RXR (DBD mutation: RXRa K156A/R161A, NR concentration 270 nM, RXRa partner concentration 90 nM)
In short: as §1

[12] = tested on: PPARg:RXRa IVT, anti-PPARg (NR concentration 270 nM, RXRa partner concentration 90 nM)
In short: as §1

[13] = tested on: PPARg DBDmut:RXRa IVT, anti-PPARg (DBD mutation: PPARg1 K132A/R137A, NR concentration 270 nM, RXRa partner concentration 90 nM)
In short: as §1

[14] = tested on: PPARg DBDmut IVT, anti-PPARg (DBD mutation: PPARg1 K132A/R137A, NR concentration 270 nM)
In short: as §1

[15] = tested on: PPARg homodimer (NR concentration 180 nM)
In short: as §1

[16] = tested on: PXR:RXRa (NR concentration 270 nM, RXRa partner concentration 90 nM)
In short: as §1

[17] = tested on: PXR homodimer (NR concentration 270 nM)
In short: as §1

[18] = tested on: RARa:RXR (NR concentration 270 nM, RXRa partner concentration 90 nM)
In short: as §1

[19] = tested on: RARa homodimer (NR concentration 270 nM)
In short: as §1

[20] = tested on: RARb:RXRa (NR concentration 270 nM, RXRa partner concentration 90 nM)
In short: as §1

Sequence | PBM binding z-score [1] | PBM binding z-score [2] | PBM binding z-score [3] | PBM binding z-score [4] | PBM binding z-score [5] | PBM binding z-score [6] | PBM binding z-score [7] | PBM binding z-score [8] | PBM binding z-score [9] | PBM binding z-score [10] | PBM binding z-score [11] | PBM binding z-score [12] | PBM binding z-score [13] | PBM binding z-score [14] | PBM binding z-score [15] | PBM binding z-score [16] | PBM binding z-score [17] | PBM binding z-score [18] | PBM binding z-score [19] | PBM binding z-score [20]
TCATATAGGTAAATGCTAGGCGAAAGTCCGATCT | 0.564 | 0.758 | 0.304 | 0.58 | -0.0313 | 0.932 | 0.63 | 2.22 | 3.7 | 2.88 | 3.99 | 1.93 | 1.19 | 0.583 | 0.561 | 0.4 | 0.459 | 0.458 | 0.728 | 0.249
ATATGTAGGTTACCTCCGGGTCATTCAGGCTATG | 2.86 | 5.14 | 1.84 | 3.15 | 0.804 | 4.5 | 5.68 | 4.82 | 2.2 | 4.09 | 7.18 | 6.7 | 1.67 | 1.41 | 1.74 | 3.67 | 1.8 | 3.75 | 0.561 | 2.51
GTACCAAGGTGAATAGTTCGTTGATGAGTAGGCG | 0.539 | 0.334 | -0.116 | 0.214 | -0.29 | 1.24 | 0.857 | 1.06 | -0.033 | 0.842 | 1.57 | 1.94 | 0.321 | 0.393 | 0.906 | 0.39 | 0.918 | 0.576 | 0.742 | 1.94
CGAACTAGGTCATCCAGGACAGTTAATACATTGA | 4.18 | 2.59 | 0.501 | 2.29 | 0.155 | 4.77 | 7.57 | 6.32 | 3.81 | 5.9 | 7.93 | 8.11 | 4.57 | 2.72 | 2.19 | 2.02 | 1.63 | 2.6 | 1.19 | 3.72
CCGTGTAGGTTATGGGGCATTCAGGCAACGGTGA | 0.503 | 0.731 | 0.151 | 0.984 | 0.31 | 2.13 | 2.03 | 3.57 | 1.74 | 3.16 | 2.12 | 2.67 | -1.11 | -0.904 | 1.42 | 0.0818 | -0.178 | 0.761 | 0.31 | 1.33
TGGCAAAGTTCAAAGGTAACGTAAGTATCCACAC | 7.23 | 6.17 | 4.18 | 4.49 | 1.25 | 5.55 | 6.74 | 7.1 | 4.38 | 6.02 | -0.0424 | 3.1 | 0.662 | 1.12 | 3.45 | 5.58 | 4.43 | 6.87 | 1.43 | 5.11
GGAACGAGGGCAAATTGATAGCAGAGTTTGATGG | 0.902 | 0.348 | -0.101 | 0.452 | -0.144 | 1.73 | 1.16 | 0.944 | 0.134 | 0.629 | 3.46 | 2.68 | 0.618 | -0.23 | 0.358 | 0.625 | 0.703 | 0.402 | -0.436 | 2.23
ACTATTAGTTGAGACGAGGGCAATCGATAGGTTG | 0.46 | 0.333 | -0.168 | 0.136 | -0.0649 | 0.253 | 0.627 | 0.107 | 0.45 | 0.23 | 0.458 | 0.2 | 0.805 | 0.52 | 0.357 | 1.46 | 0.418 | 1.25 | 0.603 | 0.918
TCTTGTAGATCAAGCGGGTTAAGAAAGCCTGAGT | 0.257 | 0.0631 | -0.461 | 0.225 | -0.187 | 0.817 | -0.599 | 1.1 | 2.23 | 1.81 | 1.69 | 0.202 | -0.333 | -0.182 | -0.174 | 0.313 | -0.037 | 0.0624 | -0.21 | 0.093
TCAGACAGGTGAAGGTAAGTCAGGTACGCAGTCG | 0.571 | 0.454 | -0.273 | 0.356 | -0.365 | 0.993 | 0.552 | 2.03 | 4.06 | 2.93 | 2.4 | 1.07 | -0.136 | -0.843 | 1.02 | 0.265 | 0.282 | 0.741 | 0.234 | 1.08
CTCGAAAGGTCGGTTTAGGTGAGTATACGGATAA | 2.13 | 1.54 | -0.093 | 1.7 | 0.329 | 2.44 | 0.282 | 1.04 | -0.0408 | 0.683 | 0.133 | 0.896 | 0.666 | 0.13 | 1.29 | 1.51 | 0.344 | 1.64 | 0.736 | 2.66
GCATACAGGTAATACAAGGTGAAAGTCCGATTGT | 0.599 | 2.17 | 0.595 | 0.711 | -0.363 | 1.3 | 0.859 | 0.843 | 0.676 | 0.712 | 0.771 | 1.43 | 0.568 | -0.128 | 0.379 | 0.708 | 0.62 | 1.48 | 0.481 | 0.594
TGTCAAAGTTCAAAGGTAACGTATGTATCCACAC | 7.33 | 6.48 | 4.88 | 4.63 | 1.63 | 5.67 | 8.6 | 7.61 | 5.63 | 7.23 | 0.0702 | 4.53 | 1.85 | 1.93 | 2.61 | 5.65 | 3.95 | 6.64 | 1.84 | 5.04
TCTGCTAGGTCAACGATGGTCATCTAATCTGCTA | 3.5 | 3.34 | 0.105 | 2.03 | 0.0541 | 3.37 | 2.78 | 3.34 | 2.08 | 2.79 | 4.28 | 4.02 | 0.183 | 0.11 | 0.637 | 2.1 | -0.415 | 2.56 | -0.306 | 4.09
